Test results taken from PubChem BioAssay AID485314 (National Center for Advancing Translational Sciences (NCATS), 2010).
Hit rate of the full screen: of about 340,000 compounds, about 4,500 (1.3%) were called active. Inconclusive results (about 5%) are left out. Many of the other results were omitted from the sample, so actives are more common in it than they were. A number with no mark means an inactive call. Calls follow the shape of the dose curve; as a rule, active = well fitted inhibition curve with a large enough effect; inconclusive = small, poorly fitted or top-dose-only effect, or another doubt; inactive = no such curve, though single readings can be large or run the other way.

These compounds were tested against DNA polymerase beta (Homo sapiens) (UniProt P06746) (assay: qHTS Assay for Inhibitors of DNA Polymerase Beta). Conditions: Pol beta primer extension/strand displacement, fluorescence kinetic; series mostly up to 114 µM; activity change, negative = inhibition: at the top concentration.
How it was run: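 Preincubation: enzyme (10 nM) with compound, 15 min, RT. Reaction: substrate added to 50 nM final. Reads: 0 and 10 min. Analysis: normalized, Hill fit.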
% is scaled to controls: 0 for no effect and ±100 for the full control effect; potency is read from the fitted curve at half-maximal effect.

SMILES	activity change, negative = inhibition [%]	Potency
O=C(NCCc1ccc(Cl)cc1)c1ccc2c(c1)N(Cc1ccc(F)cc1)C(=O)CS2	24.1	–
Cc1cccc(C(C)C)c1NC(=O)C(NS(=O)(=O)c1cccc2nsnc12)c1ccccc1 (configuration not stated)	4.29	–
Cc1ccc(Cc2nc3ccccc3nc2SCC(=O)Nc2cccc(C(F)(F)F)c2)cc1	-1.48	–
CCN(CC)c1ccc(NC(=O)Cn2nc3c(cc2=O)CCCC3)c(C)c1	-15.3	–
COc1cccc(-n2cc(C(=O)NCc3cccc(Cl)c3)c3ccccc3c2=O)c1	12.9	–
CCSc1nnc(NC(=O)c2cc(=O)c3cc(C)c(C)cc3o2)s1	-16.3	–
CCOC(=O)c1c(NC(=O)CSc2cn(CCNC(=O)c3cccc(C(F)(F)F)c3)c3ccccc23)sc2c1CCC2	1.43	–
CCOc1cc(C2C(C(=O)OC)=C(C)NC3=C2C(=O)c2ccccc23)ccc1O (configuration not stated)	-20.1	–
Cc1c(CC(=O)N2CCN(C(=O)C3COc4ccccc4O3)CC2)c(=O)oc2c(O)c(O)ccc12 (configuration not stated)	–	0.794 µM (active)
Cc1ccc(OCC(=O)Nc2ccc(-c3nnc(-c4ccco4)o3)cc2)cc1	–	14.1 µM (active)
Cn1c(NN)nc2sc3c(c2c1=O)CCC3	–	89.1 µM (active)
O=C(COC(=O)c1cnc(Cl)c(Cl)c1)NCc1ccco1	–	25.1 µM (active)
CCOc1ccc(Nc2nc3c(S(=O)(=O)c4cccc(Cl)c4)nnn3c3ccsc23)cc1	74.9	–
Nc1c(Cl)cc(S(N)(=O)=O)cc1S(N)(=O)=O	–	25.1 µM (active)
CCOC(=O)CCc1c(C)c2ccc(OCc3nn[nH]n3)c(C)c2oc1=O	13.4	–
COc1ccccc1NC(=O)C(=O)c1cc(C)n(-c2ccccc2F)c1C	4.34	–
O=C(Nc1ccc2nc(SCCOc3ccccc3)sc2c1)c1ccco1	6.94	–
Fc1ccc(C(Nc2ccc(Cl)c(C(F)(F)F)c2)c2nnc(-c3ccccc3)o2)cc1 (configuration not stated)	19.5	–
O=C(NCCSc1ccccc1)c1ccco1	6.21	–
O=C(O)C1=C[C@H](c2cccs2)C[C@H](OCCCCO)O1	-25.8	–
CCCn1c2ccccc2c2cnn(CC(=O)N3CCCC(C(=O)OCC)C3)c(=O)c21 (configuration not stated)	-3.43	–
Cc1ccc(CN2CCc3nc(N4CCN(C)CC4)ncc3C2)cc1	32	–
CCc1ccc(NC(=O)COC(=O)c2cccs2)cc1	0.301	–
COc1ccc(NC(=O)CSC2=Nc3ccccc3C3=NC(CC(=O)NCc4ccccc4OC)C(=O)N23)cc1Cl (configuration not stated)	-12	–
Cc1cccc2nc(-c3ccc(Cl)s3)c(Nc3ccc4c(c3)OCCO4)n12	-14.7	–
Cc1ccn2c(Nc3ccc4c(c3)OCCO4)c(-c3ccc(C)s3)nc2c1	24.2	–

SMILES	activity change, negative = inhibition [%]	Potency
CCCCOc1ccc(CNC(=O)c2ccc3c(c2)N(C)C(=O)C2CCCCN32)cc1 (configuration not stated)	7.82	–
COc1ccc(S(=O)(=O)NCC(c2ccc(N(C)C)cc2)N2CCc3ccccc32)cc1OC (configuration not stated)	0.31	–
CCn1cc(C(=O)NCc2ccc(C)cc2)c(=O)c2cc(S(=O)(=O)N3CCc4ccccc4C3)ccc21	27.3	–
NC(=O)c1c(NC(=O)CSc2nc(N)cc(=O)[nH]2)sc2c1CCCC2	-5.47	–
CCc1nnc(NC(=O)Cc2cccs2)s1	-16.2	–
Cc1ccc(-c2nnc(Nc3cccc(Br)c3)c3ccccc23)cc1S(=O)(=O)NCC1CCCO1 (configuration not stated)	21.3	–
O=C(CCCN1C(=O)/C(=C/c2ccccc2)SC1=S)Nc1ccc(O)cc1	0.267	–
COc1cc(OC)c(NC(=O)Cc2ccc(-n3c(C)nc4cccnc43)cc2)cc1Cl	6.51	–
Cc1ccc(Nc2c(-c3ccc(C)cc3)nc3cnccn23)cc1	2.74	–
CC(=O)c1ccc(S(=O)(=O)N2CCN(C(=O)/C=C/c3ccc4ccccc4n3)CC2)cc1	–	11.2 µM (active)
c1ccc2cc3c(NCCN4CCOCC4)ccnc3cc2c1	–	14.1 µM (active)
CCOC(=O)c1ccc(NC(=O)Cc2cccs2)cc1	1.56	–
Cc1ccc(OCCCC(=O)Nc2ccc(S(=O)(=O)Nc3cc(C)nc(C)n3)cc2)cc1	16.7	–
Cc1nnc(SCC(=O)NC2CCCC2)s1	2.1	–
O=C(Nc1ccc2nc(SCC(=O)N3CCCc4ccccc43)sc2c1)c1ccc(F)cc1	13.6	–
COc1ccc(NC(=O)COCc2cc(-c3ccco3)on2)cc1	40.1	–
CC(C)CNC(=O)COC(=O)/C=C/c1ccccc1[N+](=O)[O-]	24.6	–
CCOc1ccc(N(CC)S(=O)(=O)N2CCCC(C(=O)Nc3ccc(C(C)=O)cc3)C2)cc1 (configuration not stated)	4.94	–
Cc1cc(C)c2nc(-c3ccco3)cc(C(=O)O)c2c1	–	7.08 µM (active)
COc1ccc(-c2nc(SCC(=O)N3CCCCC3C)n[nH]2)cc1 (configuration not stated)	3.44	–
CCOc1ccccc1C(=O)NC1(C(F)(F)F)C(=O)Nc2c1c(=O)[nH]c(=O)n2-c1ccc(F)cc1 (configuration not stated)	0.604	–
O=C(CSc1nc2ccccc2o1)N/N=C/c1ccccc1C(=O)O	29.7	–
COC(=O)c1ccc(C2C(C(=O)Nc3ccccc3)=C(C)Nc3nc4ccccc4n32)cc1 (configuration not stated)	-9.73	–
O=C(Nc1ccc(S(=O)(=O)Nc2nccs2)cc1)c1cc(=O)[nH]c2ccccc12	14.3	–
CCOc1ccccc1C(=O)NCc1ccc2c(c1)CCN2C(=O)c1ccc(F)cc1	7.58	–
O=C(CCS(=O)(=O)c1ccc(Br)cc1)NCCc1ccc(Cl)cc1	–	39.8 µM (active)

SMILES	activity change, negative = inhibition [%]	Potency
COc1ccc(-c2c3c(=O)n(C)c(=O)n(C)c3c3c(C)nc4ccccc4n23)cc1	-27.7	–
c1ccc(CSc2nnc(-c3ccco3)c(-c3ccco3)n2)cc1	–	7.94 µM (active)
CCN(C(=O)CSc1nnc(C)n2c1cc1occc12)c1ccccc1	-23.3	–
O=c1c(NCc2cccs2)nccn1-c1ccccc1	-23.5	–
COc1ccc(N2CCN(C3=NS(=O)(=O)C(c4cccc(Br)c4)=C3C)CC2)cc1	-13.7	–
CS(=O)(=O)c1ccc2c(c1)SC1=NC(=O)/C(=C/c3ccco3)C(=N)N12	–	31.6 µM (active)
CC(C)CNC(=O)COC(=O)/C=C/c1ccco1	–	28.2 µM (active)
COc1ccc(-c2nc3ccc(C(=O)NCc4ccc(C)cc4)cc3nc2-c2ccc(OC)cc2)cc1	-29.7	–
Cc1ccc(C2CCN(C(=O)c3cnn(-c4ccccc4Cl)c3C3CCN(C(=O)OC(C)(C)C)CC3)C2)cc1 (configuration not stated)	2.89	–
Cc1cccc(NC(=O)c2ccc(F)c(S(=O)(=O)N(C)C3CCCCC3)c2)c1	1.39	–
CC(C)c1ccc(NC(=O)Cn2nnc(C(=O)NCCc3ccccc3)c2N)cc1	–	7.94 µM (active)
O=C(Nc1ccccc1)c1nnsc1S(=O)(=O)c1ccc(Cl)cc1	–	44.7 µM (active)
O=C(NNC(=O)c1cc2c(s1)CCCC2)c1ccccc1	-1.77	–
CCOC(=O)c1ccc(-c2ccc(/C=C(\C#N)C(=O)Nc3ccc(OCC)cc3)o2)cc1	78.1	–
O=[N+]([O-])C(=c1ccc2c(c1)N1C3=C(CCCC3)CC3CCCCC31N=2)[N+](=O)[O-] (configuration not stated)	–	39.8 µM (active)
CCCCN(CCCNC(=O)c1cc(Nc2ccccc2OC)nc2ccccc12)c1ccccc1	29.1	–
O=C(CCc1ccccc1)NCCc1cccs1	16.8	–
CCOc1cccc(CC(=O)N2CCc3c([nH]c4ccccc34)C2c2ccc(OC)cc2)c1OCC (configuration not stated)	-16.3	–
CN=C1S/C(=C\c2c(OC)cc(OC)cc2OC)C(=O)N1C	10.1	–
Cc1ccc(/C=C2\SC(=S)N(CCC(=O)Nc3ccc(O)cc3)C2=O)cc1	2.43	–
Fc1ccc(-c2ccc(-c3nn4c(-c5ccco5)nnc4s3)o2)cc1	–	44.7 µM (active)
O=C(OCN1C(=O)c2ccccc2C1=O)/C(=C\c1ccco1)NC(=O)c1ccccc1	17.1	–
CC(C)c1ccc(OCC(=O)N(Cc2ccc(N(C)C)cc2)C2CCS(=O)(=O)C2)cc1 (configuration not stated)	-25	–
O=C(CC(c1cccs1)N1Cc2ccccc2C1=O)Nc1ccc(F)c(F)c1 (configuration not stated)	-15.9	–
O=c1/c(=C/c2ccc(CNS(=O)(=O)c3ccccc3)o2)sc2n1CCN=2	–	50.1 µM (active)
S=C(NCc1ccc2c(c1)OCO2)NCc1ccco1	1.93	–

SMILES	activity change, negative = inhibition [%]	Potency
O=C(NCCN1C(=O)S/C(=C\c2cccnc2)C1=O)c1cccc(OC(F)F)c1	21.8	–
CCOC(=O)CCCNC(=O)COC(=O)/C=C/c1ccc2c(c1)OCO2	3.45	–
Cc1cc(C)cc(NC(=O)c2cnc3sc(N4CCCC4)nn3c2=O)c1	-0.911	–
CCC(=O)Nc1cccc(-c2nc3cc(C)ccc3o2)c1	-23.2	–
CCS(=O)(=O)C1=NSC2=NC(=O)/C(=C\c3ccc(OS(=O)(=O)c4ccccc4)cc3)C(=N)N21	0.694	–
CCSC1=C(C#N)C(=O)n2c1cc1c2CCCC1	–	39.8 µM (active)
COc1ccc(Cn2ccnc2SCC(=O)Nc2ccc3c(c2)OCO3)cc1	0.783	–
O=C(NCc1ccccc1Cl)c1cccn1-c1nnc(N2CCCCC2)s1	-19.8	–
CCCS(=O)(=O)N1CCC(n2c(C(F)(F)F)nc3cccnc32)CC1	33.3	–
CSC1=N/C(=C\C=C\c2cccs2)C(=O)S1	–	20 µM (active)
Oc1ccc(-c2nc3ccc(Cl)cn3c2Nc2ccc3c(c2)OCO3)cc1	-2.41	–
COc1ccc(C(=O)NCC(c2ccc(N(C)C)cc2)N2CCc3ccccc32)c(OC)c1 (configuration not stated)	32	–
CC1CCCN(c2csc3ccc(F)cc3c2=O)C1 (configuration not stated)	13.1	–
COc1ccccc1NC(=O)CN1C(=O)c2ccccc2Sc2ccc(C(=O)N3CCCC3)cc21	–	50.1 µM (active)
Cc1ccccc1NC(=O)CN1C(=O)N/C(=C\c2cccn2-c2cccc(C(=O)O)c2)C1=O	–	2.24 µM (active)
Cc1ccc(NC(=O)C(=O)NCc2ccco2)c(C)c1	28.8	–
CCc1ccccc1NC(=O)CSc1nnc(-c2ccccc2)c(-c2ccccc2)n1	3.25	–
O=c1[nH]c(SCc2cccc(F)c2)nc2ccccc12	25	–
Cc1nnc(NC(=O)CSc2nc3c([nH]c4ccccc43)c(=O)n2-c2cccc(Cl)c2)s1	2.52	–
CC1=C(c2ccc(C)cc2)S(=O)(=O)NC1=NCCCN1CCN(c2cc(C)ccc2C)CC1	0.366	–
CCOc1ccc(-n2c(SCC(=O)NCc3ccccc3)nc3n[nH]c(C)c3c2=N)cc1	–	25.1 µM (active)
CCOC(=O)c1sc2nc(CSCC(=O)OCc3ccc(C(=O)OC)o3)[nH]c(=O)c2c1C	-0.296	–
O=C(c1cnn(-c2ccc(F)cc2)c1-n1cccc1)N1CCN(c2ccc(F)cc2)CC1	1.09	–
O=C(CSc1nc2ccc(Nc3nc(N4CCOCC4)nc(N4CCOCC4)n3)cc2s1)NCc1ccco1	-8.34	–
